# USP2a inh: USP2a (human) protease inhibition. O75604. USP2 core, Ub-CHOP2 coupled fluorogenic reporter, 485/531. Potency, µM (series often up to 38.3 µM), inactives show top-dose activity change, negative = inhibition, hits mostly inhibitors. hit rate 0.01% among 330,000. AID 463254;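 further: potency means the concentration at half of the fitted maximal effect; plate controls were DMSO wells for no effect and full inhibition by NEM control for full effect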
#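 USP2 core (10nM final) preincubated 30min RT with compound in 20mM Tris-HCl pH 8.0, 2mM CaCl2, 2mM beta-mercaptoethanol, 0.05% CHAPS; 25nM Ub-CHOP2 plus 25nM reporter substrate added, fluorescence (Ex485/Em531) read after 60min.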
# Integrin act MD: activates integrin-mediated alleviation for muscular dystrophy; hit rate 0.064% among 350,000; Potency, µM (highest dose often 38.3 µM), for inactives: top-dose activation, actives largely listed as activators; AID 624291; alpha7betagal myoblasts, beta-gal FDG fluorescence, 48 h;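 further: potency means the concentration at half of the fitted maximal effect; 100% = response of the positive control SU9516; nearly all actives have a fitted effect of over 60% in size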
#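 Alpha7betagal+/- myoblasts (passage 13) were plated 16-24 hr, then exposed to compounds (1:260 dilution of DMSO stock) for 48 hours at 37C. After MPER lysis, β-galactosidase reporter activity was read as FDG fluorescence (ex 480/em 540) after 30 minutes.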
# PKM2 activator: increases activity of human pyruvate kinase M2. Potency, µM (titrated, usually from 57.5 µM), inactives show at the top dose activation, actives largely listed as activators. purified PKM2, Kinase-Glo ATP luminescence, activation; response scale: 0% is enzyme alone, no compound. hit rate 0.34% among 260,000; further: potency means the concentration at half of the fitted maximal effect; on the % scale 0 is the no-effect control and ±100 the full control effect; nearly all actives have a fitted effect of over 55% in size
#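 hPK-M2, >95% pure; 0.1 mM ADP / 0.5 mM PEP final; imidazole pH7.2 buffer w/ 7 mM MgCl2, 50 mM KCl; 1 h RT; Kinase-Glo lum. Intermediate enzyme activity for dual inhibitor/activator qHTS.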
# Pin1 inh: inhibitors of human Pin1. Q13526. Pin1 FP peptide displacement, HiFluor488, 10 min. Potency, µM (series often up to 115 µM), without a hit: at the highest dose activity, negative = inhibition, actives largely listed as inhibitors. hit rate 0.009% among 390,000. AID 504891; active means well fitted inhibition curve with a large enough effect in the polarisation, with a control signal flat, not every such curve was filed as active; inconclusive means small, poorly fitted or top-dose-only effect, or effect the other way, or a change in a side signal; inactive means no such curve, though single readings can be large or run the other way; the % refers to the polarisation; further: potency means the concentration at half of the fitted maximal effect; on the % scale 0 is the no-effect control and ±100 the full control effect
# Target sequence (Q13526 whole entry, looked up): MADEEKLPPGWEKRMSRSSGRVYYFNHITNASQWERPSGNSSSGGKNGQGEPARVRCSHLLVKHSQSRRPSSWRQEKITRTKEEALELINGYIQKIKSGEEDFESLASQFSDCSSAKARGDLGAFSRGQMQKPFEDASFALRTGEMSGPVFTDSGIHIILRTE
# IL-2 act: activates IL-2 in a cell-based reporter assay; IL-2 activation reporter assay, cell-based qHTS; stimulated with anti-CD3/CD4/CD28 beads; in transgenic mouse T cells; activation, % (series mostly up to about 46 µM); hit rate 0.065% among 360,000; AID 652025; in the data active means activation above about 50%; inconclusive means mostly about 30% to 49%; further: 0% is about no effect
#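 Screening format: compound pinned onto unstimulated transgenic mouse T cells, 60 min incubation, then anti-CD3/anti-CD4/anti-CD28 bead stimulation for 18 hours at 37 degrees C, followed by EGFP and DsRed detection.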
# ClpP mod: qHTS Assay for Activators of ClpP; purified B. subtilis ClpP, FRET peptide cleavage, 20 min; Potency, µM (doses to about 57.5 µM), inactives show top-dose activity change, negative = active; hit rate 1.9% among 340,000; AID 651965, 2013; active means well fitted falling curve with a large enough effect; inconclusive means small, poorly fitted or top-dose-only effect; inactive means no such curve, though single readings can be large or run the other way; further: potency means the concentration at half of the fitted maximal effect; the source files actives as falling curves though it sought activators and does not explain the sign; nearly all actives have a fitted effect of over 65% in size
# Target sequence (P80244 whole entry, looked up): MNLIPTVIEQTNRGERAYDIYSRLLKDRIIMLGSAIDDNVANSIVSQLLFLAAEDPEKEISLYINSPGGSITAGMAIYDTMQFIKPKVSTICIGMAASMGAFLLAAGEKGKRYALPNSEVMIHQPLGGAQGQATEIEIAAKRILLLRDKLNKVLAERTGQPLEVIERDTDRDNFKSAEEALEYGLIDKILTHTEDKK
#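 ClpP 10 microg/mL final, pH 8 Tris/KCl buffer with BSA, glycerol, Tween-20; compound pinned in; FRET-FV substrate; RT 20 min; Ex320/Em430; ΔFRET vs ADEP 5.8 microM, DMSO, no enzyme.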
# * = called active by the depositor; ? = inconclusive; . = no result given; ! = not active in a repeat; [ ] = another dose, or the depositor's remark. An excerpt weighted towards active compounds, which were near 1.9% of everything screened. Unless noted, the call rests on the fitted dose curve; in most records, active means well fitted curve in the direction sought with a large enough effect; inconclusive means small, poorly fitted or top-dose-only effect, or another doubt; inactive means no such curve, though single readings can be large; an effect the other way counts as inactive or inconclusive.
SMILES,USP2a inh,Integrin act MD,PKM2 activator,Pin1 inh,IL-2 act,ClpP mod
CN(CC(=O)O)c1ccc(/C=C2\C=Cc3ccccc32)cc1,.,.,.,.,.,0.8%
c1ccc(Nc2nc(-c3ccccc3)c(-c3ccccc3)s2)cc1,.,.,.,-4.7%,.,4.1%
Cc1onc(-c2ccccc2Cl)c1C(=O)Nc1nnc(-c2ccc(F)cc2)s1,0.2%,20.0%,0.1%,7.5%,-2.1,-24.3%
Cc1ccc(S/C(=N/S(=O)(=O)c2ccc(Cl)cc2)c2ccccc2)cc1,.,.,.,-0.6%,.,-0.6%
CCc1c(C)c2ccc(OCC(=O)OC(C)C)c(C)c2oc1=O,1.5%,-52.0%,-13.5%,2.1%,2.7,25.1µM*
CCCCN(C(=O)CSCc1c(C)noc1C)c1c(N)n(CCC)c(=O)[nH]c1=O,0.5%,28.3%,-16.5%,-1.0%,-0.8,-1.8%
COc1ccc(-n2c(C)c([N+](=O)[O-])c3ccc(O)c(CN(C)C)c32)cc1,-11.9%,-10.1%,0.5%,-0.7%,-0.4,22.4µM*
O=C(NCc1ccccc1Cl)c1cnc(N2CCCCC2)c2ccccc12,.,.,.,?,.,31.6µM*
CC1=C(C(=O)OCc2ccccc2)N2C(=O)[C@@H](NC(=O)OCc3ccccc3)[C@H]2SC1,.,.,.,.,.,-4.8%
COC(=O)CCC(=O)N1CCc2cc(S(=O)(=O)N3CCc4ccccc43)ccc21,-0.2%,19.2%,12.6µM*,11.5%,-1.2,-2.9%
COc1ccc2c(CN(C)c3ccccc3)cc(=O)oc2c1,-0.4%,-22.0%,-6.2%,-3.2%,0.5,22.4µM*
CCCCCCCC(=O)NNC(=O)c1ccc(F)cc1,-0.4%,12.9%,-1.8%,-5.2%,-0.7,-2.7%
CCC(=O)Nc1c(-c2ccc(OC)cc2)c(=O)c2ccccc2n1C,-1.0%,-21.5%,-2.5%,-0.2%,-0.1,35.5µM*
O=C(Nc1ccc([N+](=O)[O-])cc1Cl)c1cc(Cl)cc(Cl)c1O,.,.,.,?,.,-0.2%
CCOc1ccc(S(=O)(=O)N2CCCCC2)cc1NC(=O)C1CCC1,0.0%,-11.0%,.,-6.0%,-1.1,14.1µM*
CC(=O)Nc1ccc(/C=C/c2ccccn2)cc1,.,.,.,.,.,-12.3%
COc1ccc(C2=Nn3c(nnc3-c3ccc(OC)c(OC)c3)SC2)cc1,.,.,.,-6.6%,.,.
O=c1c2ccccc2sn1-c1cccc(Cl)c1,.,-51.3%,.,.,-2.1,-0.6%
Cc1cc2c(cc1S(=O)(=O)N1CCc3ccccc31)NC(=O)CO2,0.7%,1.2%,.,?,-0.9,.
CCOC(=O)c1sc(N2C(=O)c3oc4ccc(F)cc4c(=O)c3C2c2ccc(C)cc2)nc1C (stereo not given),.,.,.,.,.,-0.3%
COc1ccc(CC(=O)Nc2ccc(-c3cn4ccc(C)cc4n3)cc2)cc1,4.2%,-17.5%,0.1%,49.9%,-0.2,15.8µM*
CCCCCc1ccc(-c2cn(Cc3ccc4c(c3)C(=O)c3ccccc3C4=O)nn2)cc1,.,.,.,.,.,0.3%
O=C(C[n+]1ccccc1Cl)c1ccc(Br)cc1,.,.,.,.,.,-8.1%
COC(=O)C1=C(C(=O)OC)[C@@H]2N(C)c3ccc(OC)cc3[C@@]23C[C@@H](C(=O)OC)N(S(=O)(=O)c2ccc(C)cc2)C3=N1,.,.,-2.3%[11.5 µM],.,.,.
O=C(C[N+]1(CCO)CCOCC1)c1ccc2ccccc2c1,.,.,.,.,.,-0.8%
SMILES,USP2a inh,Integrin act MD,PKM2 activator,Pin1 inh,IL-2 act,ClpP mod
CCC(C(=O)Nc1ccc(C(=O)O)cc1NC(=O)C(CC)c1ccccc1)c1ccccc1 (stereo not given),-5.2%,10.6%,-2.8%,-19.3%,0.9,-1.1%
Cc1ccc(/C=c2/sc3nnc(-c4ccccc4Cl)n3c2=O)o1,-4.5%,-13.4%,8.91µM*,7.7%,0.1,-0.9%
COc1ccc(-c2c(C3C4C=CCCC4(C)C(=O)N3Cc3ccccc3)ccc3ccccc23)cc1 (stereo not given),.,.,.,0.3%,.,.
CCc1ccc(C2/C=C\CNC(c3ccccc3)C(=O)N2Cc2ccc(C)cc2)cc1 (stereo not given),.,.,.,7.0%,.,.
CC1(C)Cc2cccc(OCC(=O)N3CCN(c4cccc(Cl)c4)CC3)c2O1,4.1%,-2.2%,.,-0.6%,-2.5,25.1µM*
CCCCN(CCCC)CCCNC(=O)c1cc(-c2ccc(Cl)s2)nc2ccccc12,.,.,.,-0.4%,.,35.5µM*
COC(=O)CSc1nc2sc3c(c2c(=O)n1-c1ccccc1)CCN(C)C3,-0.8%,17.9%,23.2%,8.0%,-2.7,17.8µM*
CN(c1ccc(Cl)cc1)c1cc2c(c3c1ccn3C)C1CCC2C1 (stereo not given),.,.,.,.,0.7,-24.0%
COc1ccc(Cc2nnc(NC(=O)Cc3cccs3)s2)cc1OC,-14.0%,-19.6%,?,?,1.2,28.2µM*
O=c1[nH]c2cc3c(cc2cc1CN(CCc1ccccc1)Cc1nnnn1CC1CCCO1)OCO3 (stereo not given),8.6%,1.4%,22.6%,4.4%,-1.7,25.1µM*
CCc1nc2ccccc2n1Cc1cc(=O)n2cc(C)ccc2n1,-0.6%,-11.8%,15.8µM*,0.5%,-1.7,?
CC(C)c1nc(N2CCCC2)c(C#N)c2c1CCCC2,0.8%,-27.1%,-0.1%,-4.2%,-1.4,28.2µM*
Cc1ccc(-c2onc3ccc(C(=O)/C=C/N(C)C)cc23)cc1,1.5%,3.55µM*,.,3.5%,-3.8,-0.1%
COc1ccc2oc(-c3ccccc3)c(C(=O)N3CCOCC3)c2c1,-2.3%,6.7%,0.3%,5.7%,0.6,28.2µM*
CSc1nnc2c(=O)[nH]c(=O)n(C)c2n1,.,?,.,0.8%,0.0,.
CCc1ccc2oc(-c3cc(NC(=O)COc4ccc(C)cc4)ccc3O)nc2c1,.,.,.,.,.,-0.5%
O=C1CC2(CCN(C(=O)c3ccccc3Br)CC2)Oc2ccccc21,1.8%,12.4%,.,-1.2%,-4.7,28.2µM*
COc1ccc2[nH]c(=O)c(CN(CCc3ccccc3)Cc3nnnn3CC3CCCO3)cc2c1 (stereo not given),0.7%,-10.9%,5.7%,-17.1%,-1.5,25.1µM*
COc1ccc(/C=C(\C#N)C(=O)N2CCOCC2)cc1Br,2.8%,-6.3%,6.1%,-4.0%,-3.5,25.1µM*
COC(=O)[C@@]1(Cc2ccc(OC)cc2)[C@H]2c3cc(C(=O)N(C)C)n(Cc4ccc(C)o4)c3C[C@H]2CN1C(=O)c1ccccc1,.,.,8.91µM*,.,.,.
COc1cc2c(cc1NC(=O)CCC(=O)O)oc1ccccc12,0.8%,4.0%,0.2%,0.4%,-1.4,.
CCN(CC)CCCN(Cc1cc2cc3c(cc2[nH]c1=O)OCCO3)C(=O)Nc1ccc(F)cc1,-7.7%,-34.4%,-9.6%,4.9%,11.7,28.2µM*
CC1Cc2cc(S(=O)(=O)CCC(=O)Nc3ccc(Cl)cc3F)ccc2N1C(=O)C1CC1 (stereo not given),.,.,.,-1.4%,.,-0.4%
Cc1ccc2c(c1)-c1cc(C)nn1C(c1cc(Br)ccc1O)N2 (stereo not given),.,.,.,1.9%,.,4.6%
